According to PubChem BioAssay (Tox21):
Results filed as inconclusive are left out. Calls of active or inactive are those of the source. Calls follow the shape of the dose curve; as a rule, active = well fitted cell-killing curve with a large enough effect in the repeat runs; inconclusive = weak or mixed curves, or effect the other way; inactive = no such curve, though single readings can be large or run the other way.

Test: qHTS assay to identify small molecule agonists of the RXR signaling pathway - cell viability counter screen (AID 1159529); also: nearly all actives have a fitted effect of over 50% in size
Details: RXR-alpha-bla HEK293T viability, CellTiter-Glo, 16 h; series mostly up to 76.8 µM
Text: National Center for Advancing Translational Sciences [NCATS]
NIH Chemical Genomics Center [NCGC]
U.S. Environmental Protection Agency [EPA]
National Institutes of Environmental Health Sciences [NIEHS]
National Toxicology Program [NTP]
U.S. Food and Drug Administration [FDA]
The Retinoid X receptor (RXR), a nuclear hormone receptor expressed in liver, spleen, placenta, epidermis, central nervous system. These receptors are able to form homo and heterodimers with other nuclear receptors and due to this heterodimerizing ability, RXR functions as master regulators producing diverse physiological effects. Three subtypes of RXR exist; alpha, beta and gamma. Retinoid X receptor alpha (RXR-alpha) has potential roles in metabolic signaling pathways, skin alopecia, dermal cysts, cardiac development, insulin sensitization etc. Therefore screening environmental chemicals on RXR-alpha signaling can be used for the studies focused on such therapeutic applications. For quantification of RXR-alpha ligands signaling, GeneBLAzer RXR alpha-UAS-bla HEK 293T (Life Technologies, Carlsbad, CA) cells containing a beta-lactamase reporter-gene under control of Retinoid X receptor-alpha response element were used to screen Tox21 10K library. The cytotoxicity of the Tox21 compound library against the RXR-alpha HEK 293T cell line was tested in parallel by measuring cell viability using CellTiter-Glo assay (Promega Corporation, Madison, WI) in the same wells.
Tox21 Assay Protocol Summary:
RXR-alpha HEK 293T cells were dispensed at 2,000 cells/6 uL of assay medium containing 2% charcoal-stripped FBS using a Multidrop Combi (ThermoFisher Scientific, Waltham, MA) dispenser. The assay was performed in black wall/clear-bottom 1536-well plates (Greiner Bio-One North America Inc. Monroe, NC). Tetraoctyl ammonium bromide was used as a positive control in the cytotoxicity screen. After the assay plates were incubated at 37 C and 5% CO2 for 5 hr, 23 nL of compounds dissolved in DMSO, positive control or DMSO only were transferred to the assay plate by a Pintool station (Kalypsys, San Diego, CA). The assay plates were incubated at 37 C and 5% CO2 for 16 hr. One uL of LiveBLAzer B/G FRET substrate (Life Technologies) was added using a Flying Reagent Dispenser (FRD) (Aurora Discovery, San Diego, CA) and the plates were incubated at room temperature for 2 hr. Fluorescence intensity (405 nm excitation, 460/530 nm emission) was measured using an Envision plate reader (PerkinElmer, Shelton, CT). For cytotoxicity, 4 uL/well of CellTiter-Glo reagent was added into the assay plates using an FRD. After 30 min incubation at room temperature, the luminescence intensity was measured using a ViewLux plate reader (PerkinElmer).
% is scaled to controls: 0 for no effect and ±100 for the full control effect.

Row | SMILES | outcome | activity change, negative = cytotoxicity
1 | COc1ccc(N=Nc2cc(C)c(N=Nc3ccc(S(=O)(=O)O)cc3)cc2OC)cc1 | inactive | 
2 | CN[C@@H]1[C@@H](O)[C@@H](O[C@@H]2[C@H](O)[C@H](O[C@H]3OC(CN)=CC[C@H]3N)[C@@H](N)C[C@H]2N)OCC1(C)O (stereo not given in full) | inactive | 
3 | CC1(N)CCC(C(C)(C)N)CC1 (stereo not given) | inactive | 
4 | CO/N=C(/C(=O)N[C@@H]1C(=O)N2C(C(=O)O)=C(Cn3nnc(C)n3)CS[C@H]12)c1csc(N)n1 | inactive | 
5 | N#CCCOCCOCCC#N | inactive | 
6 | Cc1cccc(Nc2ccncc2S(=O)(=O)NC(=O)NC(C)C)c1 | inactive | 
7 | Nc1ccnc(=O)[nH]1 | inactive | 
8 | O=P(O)(O)OCC(O)CO (stereo not given) | inactive | 
9 | CC(=O)c1ccc(OCC(=O)N2CCCCC2)cc1 | inactive | 
10 | O=C(COCCOCCOCC(=O)Nc1c(I)cc(I)c(C(=O)O)c1I)Nc1c(I)cc(I)c(C(=O)O)c1I | inactive | 
11 | CC1=CC[C@H](CC=O)C1(C)C | inactive | 
12 | CCCCCCCCCCCCCCCC(=O)NCCO | inactive | 
13 | CC(C)COC(=O)CC(C(=O)OCC(C)C)S(=O)(=O)O (stereo not given) | inactive | 
14 | CCC(O)C(C)(C)C (stereo not given) | inactive | 
15 | CC(=O)OCC(=O)[C@@]1(O)[C@H](OC(C)=O)C[C@H]2[C@@H]3CCC4=CC(=O)C=C[C@]4(C)[C@@]3(F)[C@@H](O)C[C@@]21C | inactive | 
16 | O=C(Nc1cccc(C2=NCCN2)c1)Nc1cccc(C2=NCCN2)c1 |  | 12.6% [at 15.8 µM] (inactive)
17 | Cc1c(C(C)C)c(=O)n(-c2ccccc2)n1C | inactive | 
18 | O=c1cc(O)c(Cl)c[nH]1 | inactive | 
19 | CC(=O)OC[C@H]1O[C@@H](OC(C)=O)[C@H](OC(C)=O)[C@@H]1OC(C)=O | inactive | 
20 | CCN1CN(CC)CN(CC)C1 | inactive | 

Row | SMILES | outcome | activity change, negative = cytotoxicity
21 | CC(C)COC(=O)COc1ccc(Cl)cc1Cl | inactive | 
22 | Cc1ccccc1C(=O)N1CC/C(=N\OS(=O)(=O)O)c2ccc(Cl)cc21 | inactive | 
23 | CCCCCN(CCCOC)C(=O)C(CCC(=O)O)NC(=O)c1ccc(Cl)c(Cl)c1 (stereo not given) | inactive | 
24 | CC(C)COC(=O)CCCCC(=O)OCC(C)C | inactive | 
25 | CC(=O)OC(C(=O)c1ccccc1)c1ccccc1 (stereo not given) | inactive | 
26 | O=C1OC(=O)c2ccccc21 | inactive | 
27 | CNC(=O)NC | inactive | 
28 | c1ccccc1 | inactive | 
29 | CC(C)CCO | inactive | 
30 | OC(CCN1CCCCC1)(c1ccccc1)c1ccccc1 | inactive | 
31 | C=C[Si](C)(C)O[Si](C)(C)C=C | inactive | 
32 | Nc1cc(Cl)cc(S(=O)(=O)O)c1O | inactive | 
33 | Oc1ccccc1Cc1ccccc1O | inactive | 
34 | CCN(CCC#N)c1ccccc1 | inactive | 
35 | CC(=O)N(CC(O)CO)c1c(I)c(C(=O)NCC(O)CO)c(I)c(C(=O)NCC(O)CO)c1I (stereo not given) | inactive | 
36 | C[Si]1(C)N[Si](C)(C)N[Si](C)(C)N1 | inactive | 
37 | CCCCC(CC)COC(=O)c1ccccc1 (stereo not given) | inactive | 
38 | NC(=O)NC(=O)Cc1ccccc1 | inactive | 
39 | CN[C@@H]1[C@H](O)[C@H](NC)[C@H]2O[C@@]3(O)C(=O)C[C@@H](C)O[C@H]3O[C@@H]2[C@H]1O | inactive | 
40 | CO[Si](CCCS)(OC)OC | inactive | 
